# Assay results reported in PMC5700166.
# Numbering of substitutions follows the chain as printed.
# Columns and labels:
# Assay in all cases: protein-binding microarray (PBM); PBM: ~300 nM protein, 6 mM HEPES pH 7.8, 80 mM KCl, 0.5 mM EDTA, 0.5 mM EGTA, 6% glycerol, 35 ng/ul poly-dIdC, 1% milk, 1 h, room temperature; Ap Aiptasia and Nv Nematostella (sea anemones) / Co Capsaspora / Aq Amphimedon (sponge) / Dm Drosophila / Hu human; RHD is the Rel homology domain; high values mean tight binding
# Details in all cases: dsDNA, one strand shown
# GST-Ap-NF-kB RHD = target: T1, GST-Ap-NF-kB RHD (Exaiptasia pallida (Aiptasia), UniProt A0A913YAJ5 2-422)
# T1 sequence: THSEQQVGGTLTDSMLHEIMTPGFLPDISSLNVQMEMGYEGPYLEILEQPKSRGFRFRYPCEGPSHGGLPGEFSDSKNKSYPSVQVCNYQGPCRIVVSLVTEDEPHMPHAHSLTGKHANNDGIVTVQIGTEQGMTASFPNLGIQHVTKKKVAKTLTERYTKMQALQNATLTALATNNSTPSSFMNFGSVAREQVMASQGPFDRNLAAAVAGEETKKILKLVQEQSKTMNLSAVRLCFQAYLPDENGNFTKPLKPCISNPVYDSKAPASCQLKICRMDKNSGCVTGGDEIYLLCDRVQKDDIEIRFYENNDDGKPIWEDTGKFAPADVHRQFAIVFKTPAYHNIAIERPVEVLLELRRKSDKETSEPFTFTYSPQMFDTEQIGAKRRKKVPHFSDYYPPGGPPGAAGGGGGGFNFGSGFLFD
# [1] = target: T2, GST-Nv-NF-kB (Cys allele) (Nematostella vectensis, UniProt E5G601 2-411)
# T2 sequence: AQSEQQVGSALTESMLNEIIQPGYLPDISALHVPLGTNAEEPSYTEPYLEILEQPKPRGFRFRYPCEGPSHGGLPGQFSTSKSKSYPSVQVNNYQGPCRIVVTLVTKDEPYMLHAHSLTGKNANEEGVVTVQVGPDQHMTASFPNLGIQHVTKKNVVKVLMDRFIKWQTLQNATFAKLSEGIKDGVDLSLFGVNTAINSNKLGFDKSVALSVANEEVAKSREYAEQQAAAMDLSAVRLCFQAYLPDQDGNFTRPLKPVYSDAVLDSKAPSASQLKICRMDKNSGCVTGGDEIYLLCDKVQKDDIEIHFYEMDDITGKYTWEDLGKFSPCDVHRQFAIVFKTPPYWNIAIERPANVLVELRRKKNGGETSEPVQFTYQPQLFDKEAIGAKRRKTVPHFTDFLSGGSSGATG
# [2] = target: T3, GST-Nv-NF-kB (Ser allele) (Nematostella vectensis, UniProt A7UNT2 2-411)
# T3 sequence: T2 sequence with Q21R, C66S, S207N, E215Q, V217A, E225K, A268E, D399E
# GST-Co-NF-kB = target: T4, GST-Co-NF-kB (Capsaspora owczarzaki, UniProt F1ARL5 200-546)
# T4 sequence: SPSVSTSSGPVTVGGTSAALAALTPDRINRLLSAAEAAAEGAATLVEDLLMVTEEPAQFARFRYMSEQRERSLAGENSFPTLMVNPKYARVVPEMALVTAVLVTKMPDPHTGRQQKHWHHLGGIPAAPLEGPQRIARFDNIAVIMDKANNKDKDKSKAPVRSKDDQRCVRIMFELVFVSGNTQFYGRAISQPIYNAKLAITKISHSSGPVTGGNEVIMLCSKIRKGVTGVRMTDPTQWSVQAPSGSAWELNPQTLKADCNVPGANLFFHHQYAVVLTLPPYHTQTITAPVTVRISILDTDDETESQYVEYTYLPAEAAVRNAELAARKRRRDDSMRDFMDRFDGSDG
# GST-Dm-Relish = target: T5, GST-Dm-Relish (Drosophila melanogaster, UniProt Q94527 99-473)
# T5 sequence: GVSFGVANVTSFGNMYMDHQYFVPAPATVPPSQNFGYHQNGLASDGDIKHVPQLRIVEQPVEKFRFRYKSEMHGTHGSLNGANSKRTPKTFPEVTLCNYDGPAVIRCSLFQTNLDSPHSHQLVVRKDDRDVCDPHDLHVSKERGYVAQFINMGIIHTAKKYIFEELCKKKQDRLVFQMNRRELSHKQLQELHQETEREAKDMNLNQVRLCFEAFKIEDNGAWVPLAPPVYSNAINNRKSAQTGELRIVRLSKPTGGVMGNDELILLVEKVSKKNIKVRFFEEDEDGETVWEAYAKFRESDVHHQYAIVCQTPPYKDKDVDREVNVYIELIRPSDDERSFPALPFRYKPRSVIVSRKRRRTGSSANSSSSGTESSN
# GST-Aq-NF-kB = target: T6, GST-Aq-NF-kB (Amphimedon queenslandica, UniProt A9Y5G7 2-389)
# T6 sequence: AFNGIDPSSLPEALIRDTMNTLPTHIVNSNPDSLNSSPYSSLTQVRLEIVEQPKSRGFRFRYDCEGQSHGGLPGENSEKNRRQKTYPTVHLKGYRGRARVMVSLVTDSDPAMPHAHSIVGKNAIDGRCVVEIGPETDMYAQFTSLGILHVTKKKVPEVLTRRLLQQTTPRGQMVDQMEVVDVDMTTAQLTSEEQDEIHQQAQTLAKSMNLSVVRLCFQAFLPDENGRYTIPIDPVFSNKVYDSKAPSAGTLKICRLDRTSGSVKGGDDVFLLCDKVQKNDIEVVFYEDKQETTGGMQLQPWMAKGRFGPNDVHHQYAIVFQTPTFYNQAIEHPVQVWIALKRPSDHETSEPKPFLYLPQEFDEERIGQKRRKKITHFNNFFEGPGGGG
# GST-Hu-p50 = GST-Hu-p50 (Homo sapiens, UniProt P19838 7-356)
# GST-Hu-p50, sequence (P19838 7-356): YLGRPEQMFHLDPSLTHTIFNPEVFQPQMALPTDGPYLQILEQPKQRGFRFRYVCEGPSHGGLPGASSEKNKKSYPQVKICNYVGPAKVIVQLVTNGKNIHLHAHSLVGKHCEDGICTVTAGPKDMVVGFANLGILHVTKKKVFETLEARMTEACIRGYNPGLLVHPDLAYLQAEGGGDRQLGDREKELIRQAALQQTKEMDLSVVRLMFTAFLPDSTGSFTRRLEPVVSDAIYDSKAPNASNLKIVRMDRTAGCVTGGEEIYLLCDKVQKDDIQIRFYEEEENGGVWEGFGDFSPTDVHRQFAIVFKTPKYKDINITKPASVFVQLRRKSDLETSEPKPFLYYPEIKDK
Sequence,binding signal (GST-Ap-NF-kB RHD) [z-score],binding signal [1] [z-score],binding signal [2] [z-score],binding signal (GST-Co-NF-kB) [z-score],binding signal (GST-Dm-Relish) [z-score],binding signal (GST-Aq-NF-kB) [z-score],binding signal (GST-Hu-p50) [z-score]
CCGATTAACATCAAAATTTCCCTTGATGTTAATCGGGTCTTGATTCGCTTGACGCTGCTG,5.11,8.26,7.99,5.01,4.81,7.6,5.41
CCGATTAACATCAAGTTTTTCCCTGATGTTAATCGGGTCTTGATTCGCTTGACGCTGCTG,4.35,5.43,7.41,5.3,5.12,5.1,4.44
CCGATTAACATCAGGGGATTGCATGATGTTAATCGGGTCTTGATTCGCTTGACGCTGCTG,5.77,5.89,6.93,2.38,4.62,4.23,5.31
CCGATTAACATCAAGTTTCCCCATGATGTTAATCGGGTCTTGATTCGCTTGACGCTGCTG,6.19,6.87,9.07,9.1,2.4,5.26,5.62
CCGATTAACATCAAGGGGATTTCTGATGTTAATCGGGTCTTGATTCGCTTGACGCTGCTG,9.69,10.8,12.7,2.79,9.09,7.73,7.98
CCGATTAACATCAAGGAACTCCCTGATGTTAATCGGGTCTTGATTCGCTTGACGCTGCTG,3.98,3.82,2.62,1.49,5.06,5.06,3.54
CCGATTAACATCAGGGAACTCCCTGATGTTAATCGGGTCTTGATTCGCTTGACGCTGCTG,8.33,10.6,6.92,3.39,9,9.76,6.16
CCGATTAACATCACGGGGGAAAATGATGTTAATCGGGTCTTGATTCGCTTGACGCTGCTG,6.86,6.21,9.47,11.7,4.45,5.8,6.51
CCGATTAACATCAGGGGATTAACTGATGTTAATCGGGTCTTGATTCGCTTGACGCTGCTG,5.48,6.31,7.11,2.99,8.54,5.82,4.93
CCGATTAACATCAAGGGGAAAACTGATGTTAATCGGGTCTTGATTCGCTTGACGCTGCTG,7.51,8.85,11,8,5.32,6.55,6.9
CCGATTAACATCAGGGGATACACTGATGTTAATCGGGTCTTGATTCGCTTGACGCTGCTG,4.44,4.02,5.34,3.62,5.84,4.05,3.83
CCGATTAACATCAAAAACCCCCCTGATGTTAATCGGGTCTTGATTCGCTTGACGCTGCTG,10.5,9.26,9.71,5.82,11.3,8.84,7.78
CCGATTAACATCAGGATTCCCCATGATGTTAATCGGGTCTTGATTCGCTTGACGCTGCTG,9.56,9.44,8.33,6.71,8.76,6.46,5.89
CCGATTAACATCAGGGATATCCCTGATGTTAATCGGGTCTTGATTCGCTTGACGCTGCTG,6.62,6.52,4.4,3.18,7.32,7.89,3.87
CCGATTAACATCAAAGATCCCCCTGATGTTAATCGGGTCTTGATTCGCTTGACGCTGCTG,7.86,7.46,7.79,6.69,8.85,6.88,6.85
CCGATTAACATCAGGGGAATTTATGATGTTAATCGGGTCTTGATTCGCTTGACGCTGCTG,9.91,11.9,12.9,8.16,9.13,8.72,7.75
CCGATTAACATCAGGGGAGTCCATGATGTTAATCGGGTCTTGATTCGCTTGACGCTGCTG,6.16,3.64,4.15,3.05,6.79,4.34,3.32
CCGATTAACATCAAAAATCCCGGTGATGTTAATCGGGTCTTGATTCGCTTGACGCTGCTG,4.77,4.4,4.06,2.98,8.52,5.12,3.94
CCGATTAACATCAACGTCCCCCCTGATGTTAATCGGGTCTTGATTCGCTTGACGCTGCTG,5.15,3.81,4.61,5.29,4.4,4.66,3.74
CCGATTAACATCAGGGAATCCCATGATGTTAATCGGGTCTTGATTCGCTTGACGCTGCTG,5.36,4.92,4.14,2.97,10.4,6.45,4.13
CCGATTAACATCAGGGGGACCCCTGATGTTAATCGGGTCTTGATTCGCTTGACGCTGCTG,8.92,5.39,4.83,4.63,9.89,8.54,5.02
CCGATTAACATCACATATTCCCCTGATGTTAATCGGGTCTTGATTCGCTTGACGCTGCTG,7.49,8.81,9.04,7.39,4.55,6.7,5.69
CCGATTAACATCAAAAATCCACCTGATGTTAATCGGGTCTTGATTCGCTTGACGCTGCTG,2.25,2.65,3.34,1.26,4.27,3.29,4.62
